Rango complex inh: inhibitors of Rango-importin beta complex formation. Rango CFP/YFP FRET sensor + importin beta, 45 min. Potency, µM (doses to about 92.2 µM), inactives show at the highest dose inhibition of complex formation. 0.031% of 340,000 active. AID 540263; calls by dose curve;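 further: 0% = DMSO wells and 100% = buffer wells lacking importin beta; nearly all actives have a fitted effect of over 15% in size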
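Inhibition scored from the CFP 486 nm/YFP 530 nm FRET ratio 45 min after adding 0.125 microM importin beta to 50 nM Rango biosensor preincubated 5 min with compound (room temperature, PBS with DTT, Tween-20, BSA). No-importin wells as positive control.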
Rango dissoc inh: inhibition of RanGTP-driven Rango-importin beta dissociation | O95149+P62826 | Biochemical FRET Rango-importin beta, RanGTP-induced dissociation | Potency, µM (highest dose often 46.1 µM), for inactives: top-dose activity change, negative = inhibition | 0.071% of 340,000 active | AID 540253; calls by dose curve; further: % of control where 0% means no effect; nearly all actives have a fitted effect of over 45% in size
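Compounds preincubate 5 min with complex of recombinant Rango and importin beta in PBS with 1 mM DTT. Ran (0.6 uM) loaded with 2 mM GTP plus 0.2 uM RCC1 starts dissociation; FRET is recorded 45 min later.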
ALOX12 inh: inhibitors of human 12S-lipoxygenase ALOX12. purified 12hLO, xylenol orange hydroperoxide absorbance. Potency, µM (highest dose often 108 µM), for the others: top-dose activity change, negative = inhibition, most hits filed as inhibitors. 1.1% of 580,000 active. AID 1671190; further: on the % scale 0 is the no-effect control and ±100 the full control effect
Target sequence (P18054 whole entry, looked up): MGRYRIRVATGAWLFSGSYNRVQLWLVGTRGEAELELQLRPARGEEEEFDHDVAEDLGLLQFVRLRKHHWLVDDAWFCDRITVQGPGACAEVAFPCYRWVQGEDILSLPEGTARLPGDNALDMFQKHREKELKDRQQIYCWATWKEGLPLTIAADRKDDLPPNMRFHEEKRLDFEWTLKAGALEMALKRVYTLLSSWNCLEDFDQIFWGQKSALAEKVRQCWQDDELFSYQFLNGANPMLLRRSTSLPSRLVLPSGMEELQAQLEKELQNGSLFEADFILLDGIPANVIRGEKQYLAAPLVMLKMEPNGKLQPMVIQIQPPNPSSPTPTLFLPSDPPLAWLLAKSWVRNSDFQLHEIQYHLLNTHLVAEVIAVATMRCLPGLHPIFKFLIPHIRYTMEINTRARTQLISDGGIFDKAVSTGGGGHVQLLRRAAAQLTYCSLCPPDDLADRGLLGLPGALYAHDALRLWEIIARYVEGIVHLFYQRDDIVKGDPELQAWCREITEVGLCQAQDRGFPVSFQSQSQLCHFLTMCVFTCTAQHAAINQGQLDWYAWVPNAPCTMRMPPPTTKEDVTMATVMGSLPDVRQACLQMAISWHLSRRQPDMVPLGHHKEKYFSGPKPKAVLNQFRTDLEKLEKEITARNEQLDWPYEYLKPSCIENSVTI
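Purified human 12hLO (150 nM final) in 25 mM Hepes, 0.01% Triton X-100, pH 7.0 was preincubated 15 min at room temperature with compound. Then 40 uM arachidonic acid was added, 30 min. Hydroperoxide was read by Fe-XO absorbance ratio 573/405 nm.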
TDP1 block: blocks human tyrosyl-DNA phosphodiesterase 1 | Q9NUW8 | recombinant TDP1, AlphaScreen DNA substrate cleavage | Potency, µM (highest dose often 130 µM), for inactives: at the highest dose activity change, negative = inhibition, hits mostly inhibitors | 0.28% of 350,000 active; further: on the % scale 0 is the no-effect control and ±100 the full control effect; nearly all actives have a fitted effect of over 40% in size
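E. coli-derived human Tdp1, 1 nM final. Cpd preinc 15 min RT; substrate 15 nM final, 5 min RT; AS bead mix 10 ug/ml final, 10 min RT. Signal loss = tyrosine-FITC cleavage. No-enzyme wells = max signal.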
PTAP TSG101 blk: blocks PTAP/TSG101 interaction to inhibit HIV-1 budding; Q99816; Fluorescence polarization, FITC-PTAP peptide / Tsg101 binding; Potency, µM (top dose mostly 115 µM), inactives show at the top dose activity change, negative = inhibition, actives largely listed as inhibitors; 340,000 tested, under 10 active; active means well fitted inhibition curve with a large enough effect in the main read-out, with a control signal flat, not every such curve was filed as active; inconclusive means small, poorly fitted or top-dose-only effect, or effect the other way, or a change in a side signal; inactive means no such curve, though single readings can be large or run the other way; further: % of control where 0% means no effect
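FP read-out: FITC-PTAP peptide, 50 nM final, binding Tsg101 binding domain, 10 uM final; 20 min, r.t.; 10 mM HEPES pH 7.5, 0.15 M NaCl, 0.01% Tween 20, 3 mM EDTA, 0.1 mM TCEP.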
ClpP mod: qHTS Assay for Activators of ClpP; Potency, µM (titrated, usually from 57.5 µM), for inactives: at the top dose activity change, negative = active; ATP-dependent Clp protease proteolytic subunit (Bacillus subtilis (strain 168)), P80244; 1.9% of 340,000 active; purified B. subtilis ClpP, FRET peptide cleavage, 20 min; AID 651965, 2013; active means well fitted falling curve with a large enough effect; inconclusive means small, poorly fitted or top-dose-only effect; inactive means no such curve, though single readings can be large or run the other way; further: the source files actives as falling curves though it sought activators and does not explain the sign; nearly all actives have a fitted effect of over 65% in size
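Purified B. subtilis ClpP, 10 microg/mL final in Tris/HCl pH8 with KCl, BSA, glycerol and Tween-20, cleaved an Abz/nitrotyrosine-quenched decapeptide. Fluorescence (ex 320, em 430) was read at 0 and 20 min at room temperature. Delta was normalized to 5.8 microM ADEP and DMSO/no-enzyme controls.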
* hit, by the source's call; i = inactive; ? = inconclusive; / = no result shown; ! = a repeat was not active; [ ] = remark or other dose. Sampled rows, rich in hits. Any-hit rate of the full collection: about 2.4%. Unless noted, the call rests on the fitted dose curve; in most records, active means well fitted curve in the direction sought with a large enough effect; inconclusive means small, poorly fitted or top-dose-only effect, or another doubt; inactive means no such curve, though single readings can be large; an effect the other way counts as inactive or inconclusive. Potency means the concentration at half of the fitted maximal effect.

SMILES	Rango complex inh	Rango dissoc inh	ALOX12 inh	TDP1 block	PTAP TSG101 blk	ClpP mod
COc1cc2c(cc1C1C(C#N)=C(N)OC3=C1C(=O)CC(C)(C)C3)OCO2 (configuration not stated)	0.0%	8.3%	0.0%	/	-1.3%	2.1%
CC(C)c1cc(-c2cc(C(=O)NCc3ccccc3)on2)nc(NCC2CC2)n1	1.7%	19.9%	-3.8%	2.4%	/	31.6µM*
COc1cc2c(cc1NC(=O)C(C)Oc1ccccc1)oc1ccccc12 (configuration not stated)	/	/	-1.2%	-8.5%	/	4.2%
COCC(=O)Nc1cc(C(=O)N2CCC(c3ccccc3)CC2)cc2nc(-c3ccccc3)n(C)c12	/	/	12.0%	/	/	/
CCOc1ccc2[nH]c(C)c(CN3CCN(CC)CC3)c(=O)c2c1	-0.3%	1.0%	-7.6%	5.2%	-5.5%	15.8µM*
CC1CCCCN1CCNC(=O)c1ccc(Cn2c(SCc3ccccc3)nc3cccnc32)cc1 (configuration not stated)	/	/	-8.0%	5.9%	/	25.1µM*
OC(C#CCN1CCC(c2ccccc2)C1)(c1ccccc1)C1CCCCC1 (configuration not stated)	/	/	0.891µM*	/	/	/
O=C(Oc1coc(CSc2nnc(NC(=O)C3CC3)s2)cc1=O)c1ccccc1	?	-0.8%	-28.9%	2.7%	-2.2%	-0.3%
CC(=O)OC(CC(=O)O)C[N+](C)(C)C (configuration not stated)	2.7%	17.7%	-2.8%	2.9%	0.9%	1.9%
Cc1cc(C)n2nc(C(=O)Nc3c(C)nn(Cc4ccc(F)cc4)c3C)cc2n1	2.4%	9.3%	3.0%	-1.8%	1.5%	?
C/C(=N\NC(=O)c1ccc(CSc2cccc3cccnc23)cc1)C1CCCCC1	-0.2%	6.5%	9.0%	3.2%	-6.0%	28.2µM*
Cc1c(-c2c(C#N)c(N)nc3c2CCCCCC3)cnn1C	-0.3%	29.1%	0.0%	2.9%	-1.0%	12.6µM*
N#Cc1c(N)nc2c(c1-c1cccnc1)CCCCC2	-2.6%	8.0%	-9.2%	2.1%	-3.9%	-27.0%
O=C(CN1C(=O)NC2(CCCC2)C1=O)N1CCN(S(=O)(=O)c2ccccc2)CC1	13.1%	-2.9%	-0.4%	5.3%	-1.6%	/
CCN(CC)C(=O)Cn1cc(C(=O)C(=O)NCC2COc3ccccc3O2)c2ccccc21 (configuration not stated)	-0.2%	16.7%	-2.0%	2.6%	-1.2%	20µM*
S=c1sc2c(s1)SC1c3ccccc3CC1S2 (configuration not stated)	/	/	15.8µM*	/	/	/
CN1[C@@H](CCC(=O)NCc2ccco2)CNC(=O)[C@@H]2[C@H]1CCN2Cc1ccc(O)cc1	/	/	15.4%[176 µM]	/	/	/
Nc1ccc(N)c(C(=O)O)c1	?	-0.1%	/	0.282µM*	-22.6%	-24.8%
COCCNc1nc(NCC2CCCCC2)c2sc(-c3ccccc3)cc2n1	/	/	?	/	/	25.1µM*
COc1cccc(NC(=O)N[C@H]2C[C@@H](c3nc(-c4ccccn4)no3)N(C)C2)c1	/	/	22.6%[176 µM]	/	/	/
CC1CCC(COC(=O)C[N+]2(C)CCCCC2)C(C)C1 (configuration not stated)	/	/	22.4µM*	/	/	/
CCCN(CCC)C(=O)/C=C/c1csc(C)n1	/	/	24.2%	/	/	/
Cc1ccc(Nc2nc(N)nc(CSc3nnnn3-c3ccccc3)n2)cc1	-5.2%	7.4%	-19.0%	79.4µM*	-1.3%	-1.2%
Cc1ccccc1CNC(=O)c1cc2cc(S(=O)(=O)N3CCCCC3)ccc2n1C	/	/	-35.2%	-2.7%	/	?
O=C(NCCc1ccccc1)C1CC(c2ccccc2)CN(C(=O)c2ccccc2F)C1 (configuration not stated)	/	/	6.6%	/	/	/
SMILES	Rango complex inh	Rango dissoc inh	ALOX12 inh	TDP1 block	PTAP TSG101 blk	ClpP mod
O=C1NCc2ccccc2CC12CCN(CCCc1ccccc1)C2 (configuration not stated)	/	/	5.0%[6.33 µM]	/	/	/
Cc1ccc2c(-c3ccc(NC4CC4)nn3)cccc2n1	/	/	-0.7%	/	/	/
O=c1oc2ccccc2c2oc3cc(O)c(O)cc3c12	?	-24.0%	6.31µM*	8.1%	-0.4%	/
CCc1nc(N2CCC(C)CC2)c2oc3ccccc3c2n1	?	6.0%	11.2µM*	2.9%	-2.3%	31.6µM*
Cc1cc(OCC(=O)N2CCOCC2)cc2oc(=O)c3ccccc3c12	0.6%	0.6%	20.0%	-1.2%	-5.0%	7.08µM*
Nc1c(S(=O)(=O)c2ccccc2)c2nc3ccccc3nc2n1/N=C/c1cccc(O)c1	3.3%	-17.9%	63.0%	-9.8%	-1.1%	10µM*
O=C(Nc1cccc(F)c1)c1ccc2c(c1)OCO2	-0.5%	-11.4%	0.0%	1.0%	-3.3%	-0.4%
COC1CN(C2CCN(C(=O)c3cccnc3)CC2)C12CCOCC2 (configuration not stated)	/	/	34.0%	/	/	/
O=C(CCCc1ccccc1)N1C[C@@H](CN2CCOCC2)[C@@H](CO)C1	/	/	17.3%	/	/	/
CNC(=O)[C@@H]1C[C@H](Oc2ccccc2)CN1C(=O)c1ccc(OC)nc1OC	/	/	41.8%	/	/	/
COc1cc(/C=C/C(=O)C2C(=O)C=C(C)OC2=O)cc(Cl)c1OC(F)F (configuration not stated)	/	/	14.1µM*	/	/	/
O=C(/C=C/c1ccco1)N(Cc1cccs1)C1CC1	/	/	35.5µM*	/	/	/
CCCCNC(=O)[C@H]1CCC[C@H]1NC(=O)c1ccc(OC)nc1	/	/	52.7%	/	/	/
Nc1nnc(SCC(=O)NCCOc2ccccc2)s1	-1.2%	1.8%	8.0%	-5.6%[56.1 µM]	-5.6%	25.1µM*
CCCn1nc(C)cc1CN(C)c1ccc(NC(=O)c2ccccc2C)cc1C(=O)O	/	/	10µM*	/	/	/
CCCC1=C(C(=O)OC)C(c2ccc(Cl)cc2)NC(=O)N1C (configuration not stated)	/	/	-15.6%	/	/	/
COC(=O)c1ccccc1NC(=O)C1CC=CCC1C(=O)O (configuration not stated)	4.0%	2.0%	?	/	-2.1%	22.4µM*
O=C(NCCc1ccccc1)C1CCN(C(=O)c2ncn3c2COC(c2ccc(Cl)cc2)C3)CC1 (configuration not stated)	/	/	40.7%	/	/	/
CC(C)c1ccc(NC(=O)CCCn2cnc3c2c(=O)n(C)c(=O)n3C)cc1	/	/	4.6%	/	/	/
Cc1cc(C)c(CNC(=O)c2c(C)sc3ccn(C)c(=O)c23)c(C)c1	/	/	26.9%	/	/	/
Cc1ccc(-c2ccccc2NC(=O)C2C3C=CC(C3)C2C(=O)O)o1 (configuration not stated)	-8.4%	-40.4%	13.0%	3.9%	-20.3%	25.1µM*
